Data reported in PubChem BioAssay AID2472 (National Center for Advancing Translational Sciences (NCATS), 2010).
“And” between values parts separate entries of the source, which are not always exact repeats. Equal entries are not always repeated. Among all 290,000 compounds or so, about 2,000 (0.69%) were called active. For the sample, actives were picked, then their nearest neighbours and some compounds at random. Values without a mark were called inactive. No stated cut-off is given here; in the data, active means activity change below about -30%; inactive means the rest, inconclusive results apart.

Experiment: qHTS Assay for Inhibitors of Fructose-1,6-bisphosphate Aldolase from Giardia Lamblia: Coupling assay counterscreen
Settings: coupling enzyme system counterscreen, AmpLite Red fluorescence; at 58.2 µM (top of the series)
From the text: MLPCN Grant: MH085699-01 Assay Provider: Osnat Herzberg, University of Maryland NCGC Assay Overview: The objective of this project is to obtain compounds that inhibit Giardia lamblia growth. G. lamblia is a human pathogen which afflicts impoverished nations; it is the most common cause of outbreaks of diarrhea in the United States. During the course of our study of potential drug targets in Giardia, we have identified the Class II (Zn2+ functions in electrophilic catalysis) fructose-1,6-bisphosphate aldolase (FBPA) as an excellent candidate for drug targeting. FBPA is a key glycolytic pathway enzyme, essential for G. lamblia survival. The human FBPA belongs to the Class I aldolases, which have a different substrate binding site structure and a radically different catalytic mechanism (employing a lysine-Schiff base intermediate). Therefore, affinity-based or mechanism-based inhibitors of the Giardia FBPA are expected not to interfere with the catalytic function of the human FBPA. A glyceraldehyde-3-phosphate dehydrogenase/triose phosphate isomerase/NAD/arsenate coupled assay was adapted to the 1536-well HTP format for use in the primary screen. This was done by coupling it to a diaphorase/resazurin/resorufin reaction that can be monitored by fluorescence (excitation, 544 nm; emission, 590 nm). Compounds identified in this screen will be further evaluated by coupling the […]/triose phosphate isomerase/NADH assay to a phenazine methosulfate/tetranitroblue tetrazolium color reaction. False positives due to the dehydrogenases and diaphorase inhibition will be eliminated, and selectivity assay will triage inhibitors of mammalian triose phosphate isomerase and the Class I FBPA. G. lamblia FBPA inhibitors identified by the in vitro analyses will be examined for growth inhibition of Giardia trophozoites, and for cytotoxicity in human cells. This assay specifically addresses whether activity observed in the primary screen (AID 2451) is related to inhibition of the coupling assay used, as opposed to inhibition of aldolase. Actives in this assay are considered inconclusive for activity against aldolase.
NCGC Assay Protocol: Step,Parameter,Value,Description 1,Coupling enzyme reagent,2 uL,glyceraldehyde-3-phosphate 2,Compound,23 nL,3.68 nM-57.5 uM final concentration 3,Time,10 min,RT Incubation 4,Substrate/detection Reagent,2 uL,Substrate + enzyme coupling system + AmpLite Red kit 5,Time,20 min,RT Incubation 6,Detector,525 nm/598 nm (Fluorescence),ViewLux Fluorescence Read (Read 1) Notes: 1,Medium-binding black solid-bottom Kalypsys plates. FRD or Kalypsys dispenser. 2,Compound Library (10 mM ,1:5 dilution). Pin-transferred for a [final] range of 3.68 nM-57.5 uM. 3,RT incubation 4,FRD or Kalypsys dispenser, 2 uL of reaction mixture. Bottle kept at 4C and covered in foil to protect from light. 5,RT incubation 6,ViewLux Protocol 1194; Excitation filter wheel A (525/20 Pol; BODIPY TMR FP), Emission filter wheel B (598/25 S; BODIPY TMR FP S). Keywords: Fructose-bisphosphate aldolase, FBPA , Giardia lamblia , Giardia, HTS, Inhibitors
On the % scale 0 is the no-effect control and ±100 the full control effect.

Row | Structure (SMILES) | activity change, negative = inhibition
1 | CCOC(=O)c1c(C)[nH]c(C)c1S(=O)(=O)N(C)CC(=O)Nc1ccccc1C | 0.829%
2 | CN(CCc1ccccn1)C(=O)c1ccc(OC2CCN(CCc3ccccc3)CC2)cc1 | 6.37%
3 | N#CC1=C(N)Oc2n[nH]c(CSc3ccccc3)c2C12C(=O)Nc1ccccc12 (configuration not stated) | -1.05%
4 | O=C(CN1C(=O)COc2ccccc21)NCCN1CCc2ccccc2C1 | -31.2% (active)
5 | COc1ccc(CC(=O)Nc2c(C(N)=O)oc3ccccc23)cc1 | 2.14%
6 | COc1ccc(CCNC(=O)CSCc2ccc(Br)cc2)cc1OC | -0.53%
7 | CCCCC/C=C\C/C=C\C/C=C\CCCCCCC(N)=O | 2.69%
8 | CCCc1cc(=S)n2c([nH]c3ccccc32)c1C#N | -7.83%
9 | Cc1c(C)c2ccc(OCC(=O)N3CCN(c4cccc(Cl)c4)CC3)cc2oc1=O | 1.47%
10 | CC(C)(C)c1ccc(C(=O)NCCn2c(N)c(C#N)c3nc4ccccc4nc32)cc1 | -0.974%
11 | Cc1ccc(-c2c3c(=O)n(C)c(=O)n(C)c3cn2-n2cnnc2)cc1 | 1.01%
12 | COc1cccc(CNC(=O)CCC2CCCN(Cc3ccc(OC(F)F)cc3)C2)c1 (configuration not stated) | 5.02%
13 | CSC(=S)N/N=C/c1c[nH]c2ccccc12 | -0.216%
14 | Cc1ccc(CNC(=O)C2(C(F)(F)F)C/C(=C\CCO)CCCO2)o1 (configuration not stated) | 3.8%
15 | COC(=O)CC1c2ccccc2C(Cc2ccc(OC)cc2)=C(C)N1C(=O)OC (configuration not stated) | -0.16%
16 | COc1cccc(-n2cc3c(c2-c2ccccc2)c(=O)n(C)c(=O)n3C)c1 | -16.5%
17 | Cc1cccc(NC(=S)NCc2ccc3[nH]c4c(c3c2)CCCC4)c1 | -0.782%
18 | Oc1ccc(N=Cc2sc3ccccc3c2Cl)cc1 | -45.3% (active)
19 | CC(C)(C)OC(=O)NCCCCC1=CC2=CC(=O)C(C)(OC(=O)c3cccs3)C(=O)C2=CO1 (configuration not stated) | 0.595%
20 | Cc1cc2nc3c(=O)n(Cc4ccccc4)c(=O)[nH]c3nc2cc1N | -26.3%
21 | CC[C@@H](C)[C@H](NC(=O)CCc1c(C)c2cc3c4c(oc3c(C)c2oc1=O)CCCC4)C(=O)O | 0.476%
22 | COc1ccc2[nH]cc(CCNc3cc(-c4ccccc4CN(C)C)ncn3)c2c1 | -1.84%

Row | Structure (SMILES) | activity change, negative = inhibition
23 | Clc1ccccc1-c1cc(NCCN2CCOCC2)ncn1 | 2.16%
24 | CCN1C(=S)N[C@@H](c2cccc(C(F)(F)F)c2)C(C(=O)OC)=C1C | 2.17%
25 | COc1ccc(C=Nc2cccc3ncccc23)cc1 | -34.4% (active)
26 | O=C1C[C@@H](c2ccc3ccccc3c2)N1S(=O)(=O)c1ccccc1[N+](=O)[O-] | 11.1%
27 | COc1ccccc1S(=O)(=O)c1c(C)cc(C)[nH]c1=O | 0.55%
28 | Cc1cc(C)cc(NC(=O)NCc2ccccn2)c1 | -0.5%
29 | COc1ccc(C(=O)CCc2ccccc2O)c(OC)c1 | -0.998%
30 | COc1ccc(/C=N/Nc2nc3ccccc3c(=O)[nH]2)cc1 | 0.889%
31 | CCCCN=C1C([N+](=O)[O-])=CC=C2C1=NC1(CCCCC1)N2O | -41.7% (active)
32 | COC(=O)C(C(=O)OC)[C@@H](NC=O)c1ccccc1 | 1.57%
33 | COc1ccc(Br)cc1C1C2C=CCC(C)C2C(=O)N1Cc1ccccc1 (configuration not stated) | 4.05%
34 | CCC(C)NC(=O)c1c(N)n(/N=C/c2cccs2)c2nc3ccccc3nc12 (configuration not stated) | 5.17%
35 | O=C(Nc1nnc(-c2ccccc2F)s1)c1ccccc1F | -1.59%
36 | COc1ccc(C2=Nn3c(nnc3-c3ccccc3O)SC2)cc1 | -2.11%
37 | c1ccc2c(Nc3ccncc3)nc(-c3ccc4c(c3)OCO4)nc2c1 | -0.804%
38 | C=CCn1c(CNC(=O)c2ccco2)nnc1SCC(=O)c1ccc(OC)cc1 | 1.42%
39 | CC(=O)Nc1ccc(OCC(=O)NCc2ccc(C)cc2)cc1 | 0.378%
40 | CC(=O)Oc1cc2c(C(=O)NCCN3CCOCC3)c(C)oc2c2ccccc12 | -40.7% (active)
41 | O=C(N/N=C/c1cccc(OC(=O)c2ccc([N+](=O)[O-])cc2)c1)c1cccnc1 | 0.693%
42 | Cc1ccc(/C=C(\C#N)C(=O)Nc2cccc3ncccc23)o1 | -39% (active)
43 | CCOC(=O)c1ccccc1C(=O)N1CCOCCOCCOCC1 | -0.445%
44 | Cc1cccc(OCC(=O)NCCNC(=O)c2cccnc2)c1 | 0.0752%

Row | Structure (SMILES) | activity change, negative = inhibition
45 | Cc1ccc2cc3cc(C(=O)N4CCCCCC4)oc3nc2c1 | -75.9% (active)
46 | Cc1cc(C)c(C2C3=C(Nc4c2c(C)nn4-c2ccccn2)c2ccccc2C3=O)c(C)c1 (configuration not stated) | -0.679%
47 | COc1ccc(C2Nc3ccccc3C(=O)N2Cc2ccccc2)cc1Cn1nnc2ccccc21 (configuration not stated) | -34.4% (active)
48 | O=c1[nH]c2ccccc2n2c(-c3ccccc3)nnc12 | -62.8% (active)
49 | CC1(OC(=O)CCc2ccccc2)C(=O)C=C2C=C(c3ccc(C#N)cc3)N(CCc3ccccn3)C=C2C1=O (configuration not stated) | -28.3% and -0.189%
50 | COC(=O)C1=C(C)N(Cc2ccccc2)C2=C3C(=O)N(c4ccccc4)C(=O)C3[C@@](O)(C(=O)OC)C(=O)N2C1c1ccccc1 (some centres not stated) | 1.55% and 0.598%
51 | C=C1/C(=C\C=C2\CCCC3(C)C2CCC3C(C)/C=C/C(O)C2CC2)CC(O)CC1O (configuration not stated) | -0.462%
52 | CCCCn1c(SCC(=O)N2CCOCC2)nc2c1c(=O)n(C)c(=O)n2C | -0.5%
53 | COC(=O)C1=C(C(=O)OC)[C@@H]2N(C)c3ccccc3[C@@]23C[C@@H](C(=O)OC)N(S(=O)(=O)c2cccs2)C3=N1 | -0.105%
54 | CN(C)c1ccc(-c2nc(NCCN3CCOCC3)c3ccccc3n2)cc1 | -0.456%
55 | O=C1c2ccccc2C(=O)N1c1cccc2ccccc12 | 2.72%
56 | NC(=O)C1CCN(C(=O)CC2C(=O)NCCN2Cc2cccc(Oc3ccccc3)c2)CC1 (configuration not stated) | -8.79%
57 | COc1cccc(CC2(CO)CCCN(CC3=Cc4cc(OC)ccc4OC3)C2)c1 (configuration not stated) | -1.06%
58 | CCOc1ccc(N(C)Cc2cc(=O)oc3ccc(OC)cc23)cc1 | -3.63%
59 | CC(C)(O/N=C(\C(=O)N[C@@H]1C(=O)N2C(C(=O)[O-])=C(C[n+]3ccccc3)CS[C@@H]12)c1csc(N)n1)C(=O)O | 1.97%
60 | Cc1ccc(C(=O)NC2CCN(C(=O)Nc3ccc(F)cc3)CC2)cc1 | -0.456%
61 | O=S(=O)(Nc1ccc2nc(-c3ccco3)[nH]c2c1)c1ccccc1 | -35.1% (active)
62 | CCCCC/C=C\C/C=C\CCCCCCCCCC(=O)NCC(=O)O | 1.59%
63 | COc1cc2c(C(=O)N3CCN(C)CC3)c(CSc3ccccc3)n(C)c2cc1Br | 1.25%
64 | Cc1ccc(S(=O)(=O)c2c(N)n(C)c3nc4ccccc4nc23)cc1 | -4.65%
65 | COc1cc(N=Cc2c(O)[nH]c3ccccc23)cc(OC)c1OC | -1.7%
66 | CCCCN1C(=O)/C(=C(/C#N)C(N)=O)c2ccccc21 | -19.4%

Row | Structure (SMILES) | activity change, negative = inhibition
67 | Cc1cccc(OCCC(=O)Nc2ccccc2C(N)=O)c1 | -1.3%
68 | C=CCn1c(N)c(S(=O)(=O)c2cccs2)c2nc3ccccc3nc21 | -35.3% (active)
69 | COc1ccc(-c2ccc(OC)c(C3C4C=CCC(C)C4C(=O)N3Cc3ccccc3)c2)cc1C (configuration not stated) | -0.316%
70 | Oc1cc2c(cc1O)CN(C(=S)NCCc1ccc(Cl)cc1)CCC2 | -10.5%
71 | COc1ccc(S(=O)(=O)/N=C2\C=C(NS(=O)(=O)c3ccccc3)C(=O)c3ccccc32)cc1 | -39.6% (active)
72 | COc1ccc(S(=O)(=O)Nc2c(C)n(C)n(-c3ccccc3)c2=O)cc1 | 0.385%
73 | O=[N+]([O-])c1ccc(N=Cc2c(O)ccc3ccccc23)cc1 | -37.8% (active)
74 | COCCN1C=C2C(=O)C(C)(OC(=O)C3CCCC3)C(=O)C=C2C=C1c1ccsc1 (configuration not stated) | -33.6% (active) and -32.5% (active)
75 | COc1cc(NC(=O)C2CCN(c3cnccn3)CC2)cc(OC)c1 | -3.56%
76 | Cc1ccccc1-n1nc(C)c2c1N=C1C(Cl)=CC(Cl)=CN1C2c1ccc(C(=O)O)cc1 (configuration not stated) | -39.1% (active)
77 | Cc1cccc(C)c1NC(=O)CN1C(=O)C(C)Oc2ccccc21 (configuration not stated) | 0.123%
78 | NCCCNCCCCN(CCCN)/[N+]([O-])=N/O | 1%
79 | CC(C)CCC(C)NC(=O)c1ccc2nccnc2c1 (configuration not stated) | 2.87%
80 | Cc1cc(CNC(=O)C2CCC(=O)N(CCc3ccc(Cl)cc3)C2)no1 (configuration not stated) | 2.61%
81 | Cc1onc(-c2ccccc2Cl)c1C(=O)OCC(=O)c1ccccc1 | -1.67%
82 | Cc1c(S(=O)(=O)O)oc2c1C(=O)C(=O)c1c-2ccc2c1CCCC2(C)C | -38.9% (active)
83 | Cc1c(Cl)cccc1NC(=O)NCc1ccc(C)n1C | 0.306%
84 | COc1ccc(OC)c(C(c2nnnn2C(C)(C)C)N2CCc3ccccc3C2)c1 (configuration not stated) | -0.0178%
85 | Cc1ccc(Cn2c(C)c3cnn(CC(=O)NCc4ccccn4)c(=O)c3c2C)cc1 | 0.293%
86 | N#CC1=C(N)Oc2[nH]c(=S)[nH]c(=O)c2C12C(=O)Nc1ccccc12 (configuration not stated) | -33.1% (active)
87 | N#Cc1c(N)sc2c1CCN(C(=O)OCc1ccccc1)C2 | -39.2% (active)
